Measured values: the supplement of paper PMC12582362
Structures can show the parent of a compound that is named as a salt. Screen size: about 1,500 compounds; about 30 (2%) showed activity.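 The calls were made as follows: active = robust z-score below -2; a few such results were not called.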 For the sample, actives were picked, then their nearest neighbours and some compounds at random.

test system: optoTopBP1 Flp-In 293 T-REx (HEK293) cells; test: light-induced TopBP1 condensate (nuclear foci) count, plate-normalised robust z-score vs non-control wells; higher = more TopBP1 condensates (negative = condensation inhibitor), active = hit call of the paper; conditions: 10 µM; incubation time 2 h

Structure (SMILES)	light-induced TopBP1 condensate (z-score)
C[CH2][Hg][S]c1ccccc1C(=O)[O-].[Na+] [Thimerosal]	-8.21 (active)
C[C@]12CC[C@@H](O)C[C@@H]1CC[C@@H]1[C@@H]2CC[C@]2(C)C(=O)CC[C@@H]12 [Androsterone]	0.981 (inactive)
COc1cc2c(c(OC)c1OC)-c1ccc(OC)c(=O)cc1[C@@H](NC(C)=O)CC2 [Colchicine]	-1.18 (inactive)
CN1C(=O)COc2c(C(=O)NC3CN4CCC3CC4)cc(Cl)cc21 (stereo not given) [Azasetron hydrochloride]	0.519 (inactive)
C#C[C@]1(O)CC[C@H]2[C@@H]3CCC4=CC(=O)CCC4=C3C=C[C@@]21CC [Gestrinone]	0.545 (inactive)
C[C@]12CC[C@H](O)C[C@H]1CC[C@@H]1[C@@H]2CC[C@]2(C)[C@@H](C3=CC(=O)OC3)CC[C@]12O [Digitoxigenin]	-2.06 (active)
C[C@]12CC[C@@H](O)C[C@H]1CC[C@@H]1[C@@H]2CC[C@]2(C)C(=O)CC[C@@H]12 [3-alpha-Hydroxy-5-beta-androstan-17-one]	-0.529 (inactive)
CC(=O)NC1CCSC1=O (racemic) [N-Acetyl-DL-homocysteine Thiolactone]	-0.247 (inactive)
COc1ccc(CCN)cc1OC [Homoveratrylamine]	-1.31 (inactive)
COc1cc([C@@H]2c3cc4c(cc3[C@H](O)[C@H]3COC(=O)[C@H]23)OCO4)cc(OC)c1OC [Podophyllotoxin]	-2.43 (active)
CC(=O)O[C@H]1C[C@H](O[C@H]2[C@@H](O)C[C@H](O[C@H]3[C@@H](O)C[C@H](O[C@H]4CC[C@@]5(C)[C@H](CC[C@@H]6[C@@H]5C[C@@H](O)[C@]5(C)[C@@H](C7=CC(=O)OC7)CC[C@]65O)C4)O[C@@H]3C)O[C@@H]2C)O[C@H](C)[C@H]1O[C@@H]1O[C@H](CO)[C@@H](O)[C@H](O)[C@H]1O [Lanatoside C]	-1.56 (inactive)
C[C@]12CC[C@H]3[C@@H](CCC4=CC(=O)CC[C@@H]43)[C@@H]1CC[C@@H]2O [Nandrolone]	2.28 (inactive)
CC(CCc1ccccc1)NC(C)C(O)c1ccc(O)cc1 (stereo not given) [Nylidrin]	0.555 (inactive)
C[C@]12CCC(=O)C=C1C=C[C@@H]1[C@@H]2CC[C@@]2(C)[C@H]1CC[C@@]2(O)CCC(=O)O [Canrenoic acid potassium salt]	1.33 (inactive)
C[N+]1(C)[C@@H]2CC[C@H]1C[C@@H](OC(=O)C(CO)c1ccccc1)C2 (stereo not given in full) [Methylatropine nitrate]	-0.568 (inactive)
CO[C@]12C[C@@H](COC(=O)c3cncc(Br)c3)CN(C)[C@@H]1Cc1cn(C)c3cccc2c13 [Nicergoline]	-0.703 (inactive)
O=C([O-])c1ccccc1-c1c2cc(Br)c(=O)cc-2oc2[c]([Hg+])c([O-])c(Br)cc12.[Na+].[Na+].[OH-] [Merbromin]	-0.221 (inactive)
C[C@]12CC[C@H](O)C[C@H]1CC[C@@H]1[C@@H]2C[C@@H](O)[C@]2(C)[C@@H](C3=CC(=O)OC3)CC[C@]12O [Digoxigenin]	-2.51 (active)
CC(=O)O[C@H]1CC[C@@]2(C)C(=CC[C@@H]3[C@@H]2CC[C@]2(C)C(=O)CC[C@@H]32)C1 [Dehydroisoandosterone 3-acetate]	-0.674 (inactive)
C[C@]12CC[C@H](O)C[C@@H]1CC[C@@H]1[C@@H]2CC[C@]2(C)C(=O)CC[C@@H]12 [Epiandrosterone]	-0.588 (inactive)
